Laboratory results from the OligoGym collection.

Molecular target: SPRR2B
Assay: pooled miR-30 sensor sort-seq; sequence = guide strand
Settings: shRNA
Note: reference of the scale not given here.

Point of comparison: TCCATGATAAGCTTTGATGAGA, sensor-assay potency score (higher = more potent) -1.51. Against it:
- TGAAGCTCTGGGAACTGACAAA — higher, -1.43
- TCTTTCTGCTGAAGCTCTGGGA — higher, -0.772
- TTGCACAGGTGGTAGAAGCTCA — higher, -0.478
- TCTGGGAACTGACAAAGCCAAG — lower, -1.68
- TTTGCTATCAGGGAACATCATG — higher, -1.04
- ATACTTTGGCTGGCAGGGTGGG — higher, -1.37
- TTAGAAAGGAAACCTTTTGCTA — higher, -0.743
- TAAGGGGAAAGAAGCTCCCTAT — higher, -0.405
- TTCCCAGGCACACAGCTGCAGC — lower, -1.61
- TTGCTATCAGGGAACATCATGG — higher, -0.524
- TATGAATCCATGATAAGCTTTG — higher, -0.839

Molecular target: SPSB2
Assay: as above
Settings: shRNA

Point of comparison: TTTGGGGTTCCAACCGTGGCGC, sensor-assay potency score (higher = more potent) -1.17. Against it:
- TAGCAGACTGTCATAGCCTTGA — higher, -0.29
- ATGTTCTCTGAACAGTCTTTGG — lower, -1.78
- TTGATTTCCGCAGAGCTTGGGT — higher, -0.0773
- TTCTCTGAACAGTCTTTGGGGT — higher, -0.466
- TTGTGGCGCACACACAGGCGGC — lower, -1.68
- TAGTGGTCAGTCTGCAGCGGGG — lower, -1.67
- TTGACCTCGATGTTCTCTGAAC — higher, -1.03
- TCTCTCTGGCACCTCCAGCTGC — lower, -1.35
- TTGCTCTGATGGTACAGCTTCC — higher, -0.719
- TAGCGTAGCCCAGAGTTCCCTC — higher, -0.633
- TTGAATAGCCCCTCTTACCCCG — higher, -0.468
